Data as given in PubChem BioAssay AID2685 (National Center for Advancing Translational Sciences (NCATS), 2010).
Among all 320,000 compounds or so, about 2,100 (0.66%) were called active. About 53% were inconclusive and are not listed. Calls come from the whole dose curve; as a rule, active = well fitted inhibition curve with a large enough effect in the signal ratio, with a control signal flat (not every such curve was filed as active); inconclusive = small, poorly fitted or top-dose-only effect, or effect the other way, or a change in a side signal; inactive = flat fitted curve, though single readings scatter; the % refers to the signal ratio. Many of the other results were omitted from the sample, so actives are more common in it than they were.

experiment: qHTS Assay for Lipid Storage Modulators in Drosophila S3 Cells; conditions: BODIPY lipid droplet fluorescence, 18-24 h, cells fed with added oleic acid; cell number change: measured here: cell count max response; series mostly up to 46.1 µM;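 for cell number change: cells counted by Cell Tracker Red CMTPX staining in the red channel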
Procedure, shortened: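 Drosophila S3 cells loaded with oleic acid (400 uM, as added) and compounds at several concentrations; lipid droplets imaged by 488-nm laser-scanning cytometry, 500–530 nm intensity and object ratio to cell channel. Percent activity normalized to 20 uM Triacsin C.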
Potency is the fitted concentration of half-maximal effect.

Structure (SMILES) | Potency | cell number change [%]
O=C(COc1ccc(Br)cc1)N1CCNC1=O | inactive | -1.77
COc1ccc(CC(=O)Nc2cc(S(=O)(=O)N3CCCCC3)ccc2C)cc1OC | inactive | -3.08
CC(=O)Nc1ccc(S(=O)(=O)Nc2nnc(CC(C)(C)C)s2)cc1 | inactive | 0.722
COC(=O)c1cccc(NC(=O)C(C)(C)C)c1 | inactive | -0.276
COc1cc(C=O)ccc1OCC(=O)Nc1ccccc1N1CCOCC1 | 2.59 µM (active) | -24.3
CCOc1ccccc1NC(=O)C(c1ccccc1)N1CCN(C(=O)c2ccco2)CC1 (centres undefined) | inactive | -20.1
Cc1ccc(NC(=O)c2ccccc2OCc2c(C)noc2C)cc1S(=O)(=O)N(C)C | inactive | -11.7
CN(C)C(CNC(=O)c1cc(S(=O)(=O)N(C)c2ccc(F)cc2)ccc1Cl)c1ccco1 (centres undefined) | inactive | 
CS(=O)(=O)N(CC(=O)N1CCc2ccccc2C1)Cc1ccc(F)cc1 | 0.13 µM (active) | -12.3
Cc1nnc(SCc2ccc(F)cc2Cl)s1 | inactive | -1.12
Oc1ccc(/C=N/NC2=NCCCCC2)cc1 | 9.2 µM (active) | 1.27
CN(C)CC(C)(C)CNS(=O)(=O)c1ccc(Cl)c(Cl)c1 | 23.1 µM (active) | -9.4
CCOC(=O)N1CCN(c2ncc(C(F)(F)F)cc2Cl)CC1 | inactive | 23.9
CC(=O)NCCc1ccc(S(=O)(=O)Nc2ccc(C)c(S(=O)(=O)N3CCOCC3)c2)cc1 | inactive | -24.8
CCOc1ccc(C(=O)Nc2ccccc2-c2ccccc2)cc1Cl | inactive | -2.51
CCn1c(C)c(C(C)=O)c(SC)nc1=S | 23.1 µM (active) | -9.08
CC(C)(C)OC(=O)Cn1c(=O)cnc2ccccc21 | inactive | 6.02
CC(C)NC(=O)CN(Cc1ccccc1)S(=O)(=O)c1ccccc1 | inactive | 1.76
CCN(CC)CCNC(=O)c1ccccc1C(=O)c1ncc[nH]1 | inactive | -16.6
C/C(CC(=O)Nc1ccc2c(c1)OCCO2)=N\NC(=O)c1ccccc1F | inactive | 8.06
O=C(Nc1nnc(Cc2ccc(F)cc2)s1)Nc1ccccc1F | inactive | -6.61
O=C(O)c1ccc(N2N=C(c3ccccc3)CC2c2ccccc2)cc1 (centres undefined) | inactive | -6.08
CCOC(=O)c1ccc(NC(=O)CCc2nc(-c3ccc(C)cc3)no2)cc1 | inactive | 
CC(=O)N1CCN(c2ccc(NC(=O)c3ccc(N4CCCC4)c([N+](=O)[O-])c3)cc2Cl)CC1 | inactive | 

Structure (SMILES) | Potency | cell number change [%]
CCc1c(O)nc(SCC(=O)Nc2ccccc2OC)n(-c2ccccc2C)c1=O | inactive | 
CC(C)(C)OC(=O)NCCCCCO | inactive | -1.04
C=C(C)Cn1c(SCC(=O)O)nnc1-c1ccc(C(C)(C)C)cc1 | 29.1 µM (active) | -3.69
CCc1nc2ccc(C(=O)NCCc3ccco3)cc2nc1CC | 6.51 µM (active) | 5.81
C[C@H](NC(N)=O)C(=O)Nc1ccc2c(c1)OCO2 | inactive | -6.18
COc1ccc(S(=O)(=O)N2CCN(c3nc4ccccc4nc3-n3nc(C)cc3C)CC2)cc1 | inactive | -0.676
O=C(O)C1CC=CCC1C(=O)Nc1ccccc1 (centres undefined) | inactive | 
CC(C)C(=O)Nc1cc(=O)[nH]c2ncnn12 | 5.8 µM (active) | -10.1
CCCCCCCNC(=O)C1(CC2CC(c3ccc(Cl)cc3)=NO2)CCNCC1 (centres undefined) | inactive | -6.47
CCOC(=O)C1=C(C)NC(=O)NC1c1ccc(OC(C)C(=O)O)c(OC)c1 (centres undefined) | inactive | 0.405
O=C(Nc1ccc(S(=O)(=O)N2CCCCCC2)cc1)c1ccco1 | inactive | 
CCOC(=O)CN1C(=O)SC(Nc2ccc(C)cc2)C1=O (centres undefined) | inactive | 0.723
Cc1cccc(C)c1OCC(O)CNC(C)(C)C (centres undefined) | inactive | 8.88
CC1(CCc2ccccc2)NC(=O)N(CC(=O)O)C1=O (centres undefined) | inactive | -3.79
COc1cc(NC(=O)CCc2nnc3ccc(N4CCN(c5cccc(OC)c5)CC4)nn23)cc(OC)c1 | inactive | -21.5
Cc1cccc(Cn2c(N(C)CCO)nc3c2c(=O)[nH]c(=O)n3C)c1 | inactive | 28.6
COc1cccc(OCc2cc(C(=O)N3CCN(C(C)=O)CC3)no2)c1 | inactive | 19
COc1ccc(N(C(=O)c2snc(C(N)=O)c2N)C(C(=O)NC2CCCC2)c2cc(OC)ccc2OC)c(OC)c1 (centres undefined) | inactive | -0.901
CC(=O)Nc1ccc(NC(=O)C(C)OC(=O)CCC(=O)c2ccc(F)cc2)cc1 (centres undefined) | inactive | 8.99
CCCCc1cc(=O)oc2cc(OCC(=O)NC(Cc3c[nH]c4ccc(O)cc34)C(=O)O)ccc12 (centres undefined) | inactive | -11.2
O=C1NC(=O)N(Cc2ccccc2)C1=O | inactive | -0.926
CC(=O)Nc1cccc(Oc2ccc3c(c2)C(=O)NC3=O)c1 | inactive | -4.38
COc1ccc(C(C)=O)cc1COC(=O)c1cnc(C)cn1 | inactive | 5.96
CCOC(=O)C1(Cc2cccc(Cl)c2)CCCN(C(=O)c2cc(C)n(C)n2)C1 (centres undefined) | inactive | 17.5

Structure (SMILES) | Potency | cell number change [%]
CCn1c(CCNC(=O)c2ccc(Cl)cc2)n[nH]c1=S | 1.84 µM (active) | 24.6
O=C(NC1CCN(S(=O)(=O)c2ccc(Cl)c(F)c2)CC1)c1cccnc1 | inactive | -17.9
CCCN1CCc2c(sc(NC(=O)c3ccc(S(=O)(=O)N(C)c4ccccc4)cc3)c2C(N)=O)C1 | 13 µM (active) | -20.7
CCCCN(c1ccccc1)S(=O)(=O)c1cccc2cccnc12 | inactive | 
COc1cccc(-c2cccc(NC(=O)C3CCN(CC4CCOC4)CC3)c2)c1 (centres undefined) | 16.4 µM (active) | -23.3
O=c1c(Cc2c(F)cccc2Cl)c(O)ccn1CCc1ccccn1 | 14.1 µM (active) | -22
CCOC(=O)N1CCN(C(=O)CSc2nc(=O)n3cc(C)ccc3n2)CC1 | inactive | 
O=C1COc2ccc(C(=O)CSc3ccccc3C(=O)O)cc2N1 | inactive | 8.27
O=C(C1=C(O)C(=O)N(CCN2CCOCC2)C1c1ccc([N+](=O)[O-])cc1)c1cccs1 (centres undefined) | inactive | 22.6
O=C(c1ccccc1)N1CCn2c1nc1ccccc12 | inactive | 7.4
C/C=C/C(=O)N1CC2(CC(c3cccc(NC(=O)CCCCC)c3)=NO2)C[C@H]1C(N)=O (some centres undefined) | inactive | 7.84
Cc1cc(C)c(OCC(O)CNC(C)(C)C)c(C)c1 (centres undefined) | inactive | 1.51
Cc1[nH]n(-c2ccccc2)c(=O)c1C(=O)c1ccc([N+](=O)[O-])cc1 | inactive | 5.62
CC(CNC(=O)CN1C(=O)NC2(CCCCC2C)C1=O)c1ccccc1 (centres undefined) | inactive | -0.107
CCc1ccc(-c2cc(C)no2)cc1S(=O)(=O)N1CCCN(Cc2ccc(F)cc2)C1 | inactive | 2.69
CN(C)C(=O)c1c2c(nc3ccccc13)CCCC2 | inactive | 1.75
Cc1ccc(S(=O)(=O)N(C)C)cc1NC(=O)COC(=O)c1sc2cc(Cl)ccc2c1Cl | 1.46 µM (active) | -27.1
COCCCNC(=O)CC(NS(=O)(=O)c1ccc(Cl)cc1)c1ccco1 (centres undefined) | 32.6 µM (active) | 
COc1cccc(C2/C(=C(/O)c3ccc(F)cc3)C(=O)C(=O)N2CCN(C)C)c1 (centres undefined) | inactive | 5.93
Cc1ccc(N2CC(C(=O)NCCS(=O)(=O)N3CCN(c4ccc(F)cc4)CC3)CC2=O)cc1 (centres undefined) | 2.06 µM (active) | -2.39
O=C(O)c1ccc(OCCn2ccnc2)cc1 | inactive | 11.3
CCCN1CCN(CCCNC(=O)c2ccc3nc(N4CCC(C)CC4)sc3c2)CC1 | inactive | -11.1
O=S(=O)(/N=C(\c1ccccc1F)N1CCCCC1)c1ccccc1 | inactive | -0.464
CC(=O)c1cccc(N(CC(=O)NC2CCCCC2)C(=O)CNC(=O)c2cccs2)c1 | inactive | 16.1

Structure (SMILES) | Potency | cell number change [%]
CC(CSc1nnnn1-c1ccccc1)Cn1c(N2CCN(C)CC2)nc2c1c(=O)[nH]c(=O)n2C (centres undefined) | inactive | -4.1
O=C1c2ccccc2C(=O)C1c1ccccn1 | inactive | 7
Cc1nc(Cl)sc1C(=O)Nc1ccc(C(C)(C)C)cc1 | 7.31 µM (active) | 1.1
Cc1cc(C)cc(OC(=O)COc2ccccc2C)c1 | inactive | 16.2
CC1CC(C)CN(S(=O)(=O)c2ccc3c(c2)C(C)(C)C(=O)N3C)C1 (centres undefined) | inactive | 26.4
CC1(C)Cc2c(cnn2-c2cccc(F)c2)C(NC(=O)CN2CCCC2=O)C1 (centres undefined) | inactive | -1.15
N#CC1(NC(=O)COc2ccc(S(=O)(=O)N3CCCC3)cc2[N+](=O)[O-])CCCCC1 | inactive | -3.48
COc1cccc(NC(=O)CN(C)C(=O)c2cn(-c3ccccc3)nc2-c2cccnc2)c1 | inactive | -3.75
CN1C(C(=O)Nc2ccc(F)cc2F)=CC(c2cccs2)=NS1(=O)=O | inactive | -0.288
O=c1c2[nH]c3ccc(F)cc3c2ncn1Cc1ccncc1 | inactive | 1.6
CC(C)CC(=O)NC1(C(F)(F)F)C(=O)Nc2c1c(=O)n(C)c(=O)n2C (centres undefined) | 3.66 µM (active) | 2.2
CCc1cc2c(COC(=O)c3cc(S(=O)(=O)N4CCOCC4)ccc3F)cc(=O)oc2cc1O | 18.4 µM (active) | -14.4
CCc1ccc(NS(=O)(=O)c2cccs2)cc1 | inactive | 
CCc1ccc(/C=C(\C)C(=O)c2c(C)cc(C)[nH]c2=O)cc1 | inactive | -0.605
O=C(Sc1ccccc1)c1cccc(Cn2cc(C(F)(F)F)ccc2=O)c1 | inactive | 1.6
COc1ccc(S(=O)(=O)N2CCCC(C(=O)N3CCOCC3)C2)cc1C (centres undefined) | inactive | 17.1
COc1ccccc1C(CNC(=O)c1cc(C)nc2ccccc12)N(C)C (centres undefined) | inactive | 9.21
Cc1ccccc1CN1CCC(n2nccc2NC(=O)CCOc2ccccc2)CC1 | inactive | 
Cc1cnc(-c2nnc(N(C)C(=O)C3CCOC3)s2)cn1 (centres undefined) | 23.1 µM (active) | -7.84
CN(C)S(=O)(=O)c1cccc(NC(=O)COC(=O)CCc2nc3ccccc3s2)c1 | inactive | 27.2
O=C1C(=O)c2ccccc2C([O-])=C1[n+]1ccccc1 | inactive | 19.4
CCCCCCCn1c(=N)n(CC(O)c2ccco2)c2ccccc21 (centres undefined) | inactive | -4.47
CC1(O)CC(=O)N(c2ccccc2)O1 (centres undefined) | inactive | 5.56
